58 sequences from PMC7819943, “Rice protein-binding microarrays: a tool to detect cis-acting elements near promoter regions in rice” can be followed below.

The full ranking holds about 68,000 sequences; the median of “fluorescence intensity (a.u.)” is about 9,100, and the highest 2% start at about 16,000. What follows is part of a selection rich in the highest values, with near analogues and random picks from the rest.

Sequence of OsWRKY34 (Q0JBA9 entry or part of it): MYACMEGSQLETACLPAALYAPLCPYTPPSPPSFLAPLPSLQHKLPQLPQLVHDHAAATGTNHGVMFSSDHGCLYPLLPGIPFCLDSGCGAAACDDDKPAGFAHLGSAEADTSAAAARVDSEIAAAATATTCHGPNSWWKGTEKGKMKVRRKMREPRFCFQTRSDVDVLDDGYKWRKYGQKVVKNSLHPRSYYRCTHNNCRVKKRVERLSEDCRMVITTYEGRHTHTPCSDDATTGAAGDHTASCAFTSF

The test deals with OsWRKY34 (Oryza sativa, UniProt Q0JBA9 1-250). Description: protein-binding microarray (RPBM); PBS, 2% BSA, 51.3 ng/ul salmon testes DNA, 50 uM zinc acetate, 200 nM TF, 25 C, 1 h; high values mean tight binding. The note with it: protein: recombinant; tags: N-terminal polyhistidine and DsRed monomer fusion (pET32a); label: CyDye5-dUTP incorporated in the synthesized complementary strand; 3' TTTTT single-stranded linker to array surface; dsDNA, one strand shown. In a few lines:
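A custom Agilent array was converted to double-stranded form by primer extension with Cy5-dUTP and blocked with 2% BSA. Protein at 200 nM in PBS with 2% BSA, salmon testes DNA and 50 µM zinc acetate was applied for 1 h at 25 °C, followed by washing. The proteins were polyhistidine–DsRed N-terminal fusions of transcription factors, expressed in E. coli BL21-CodonPlus and Ni–NTA-purified. The binding signal is per-feature fluorescence intensity (arbitrary units) from an Axon 4000B scanner.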
In the case of “GGGGCGGAGATCTGGGAGGAGGAGGAGGAGGTGGTGGTGGCGGAGTCACCTAGTGCAG”, the binding signal is 14500 fluorescence intensity (a.u.).
As to “GCTGACATAATTGCTTGTTGGGATTCTTGGGAGGAAATGGCGGAGTCACCTAGTGCAG”, the binding signal was 8330 fluorescence intensity (a.u.).
Take “AAATTTAGGTGGAGGGGTGTGGGCGGTTTCGTGCAAAAATCGGAGTCACCTAGTGCAG”: the binding signal was 19100 fluorescence intensity (a.u.).
Consider “AACTAGGTCCCTCGGCGGTTTTGACTCCTGTTTTGTCCAACGGAGTCACCTAGTGCAG”, for which the binding signal was 12500 fluorescence intensity (a.u.).
The figure for “GCCGTTGACTTTTTATCCAACGTTTGATCATTCGTCTTATCGGAGTCACCTAGTGCAG” is 40800 fluorescence intensity (a.u.); for “TATTGTCTGGGGTTTGCTTATTGGCTTTTCAGGCCATGTCCGGAGTCACCTAGTGCAG” it is 9320 fluorescence intensity (a.u.).
As for “GCAGCATCACCCGCAGCCGCCGCCGCCGCCGCCATGGACTCGGAGTCACCTAGTGCAG”, the binding signal is 10100 fluorescence intensity (a.u.).
For “TTACCTCGCGTACCCTCGCACCCGTCTCCCGCAGACAGATCGGAGTCACCTAGTGCAG” the value was 8480 fluorescence intensity (a.u.); for “CAGTGTCCGTTTTCTCCGACAAACTCGGCGTGGCCACAGTCGGAGTCACCTAGTGCAG”, 9840 fluorescence intensity (a.u.).
“AATTTGGTGGGGTCGGGGTGGGTGCTTTAACTGGGGAGATCGGAGTCACCTAGTGCAG”: the binding signal was 24500 fluorescence intensity (a.u.).
For the sequence “TATTTTCGTCCGGTTTTTTCCACTCACCAGTCACCACCCCCGGAGTCACCTAGTGCAG”, the binding signal was 8490 fluorescence intensity (a.u.).
For “CATGTCCAACTTTAATTGTTCGTCTTTTTTTTGAAAAAACCGGAGTCACCTAGTGCAG”, the binding signal is 8630 fluorescence intensity (a.u.).
For “TTCTCCGCGCTGCAGTCCTCGCCACAACTCGTCGGCCGAACGGAGTCACCTAGTGCAG”, the binding signal was 11600 fluorescence intensity (a.u.).
For “GTCAAACATGTGCTAAAAAGTCAACGGTGTCAAACATTTCCGGAGTCACCTAGTGCAG” the value was 17400 fluorescence intensity (a.u.); for “TCTGTCCCTCAATCCCGCGACGCCGCCGCCGTTCTGCTCCCGGAGTCACCTAGTGCAG”, 10000 fluorescence intensity (a.u.); for “CGAGACCGACTGATGCTACAACTTCTGTCCTTGCTCCGGCCGGAGTCACCTAGTGCAG”, 8620 fluorescence intensity (a.u.).
For the sequence “ATATATATATATATATATATATATATATATAATCTCTCCTCGGAGTCACCTAGTGCAG”, the binding signal is 9910 fluorescence intensity (a.u.).
For “AATGTATGATGCCGTTGACTTTTCGACTAACGTTTGACCACGGAGTCACCTAGTGCAG”, the binding signal was 29200 fluorescence intensity (a.u.).
The figure for “CTCATCATCCCGTCCAAAATCAGCTGCCCGCGCCGACGACCGGAGTCACCTAGTGCAG” is 8700 fluorescence intensity (a.u.); for “ACAGGAGAGTGATTACTTTTGCATTATTAATTGATGTTGTCGGAGTCACCTAGTGCAG” it is 8400 fluorescence intensity (a.u.); for “GGAATATTCTCACATCTCAGCCATCCATTTTCCATCTCAACGGAGTCACCTAGTGCAG” it is 9090 fluorescence intensity (a.u.).
For “GCTCTCTCTCTCTCTCTCTCTCGCTGTCTCTCTCCCTCCCCGGAGTCACCTAGTGCAG”, the binding signal is 9110 fluorescence intensity (a.u.).
The figure for “GCCCTTTTCACGGTTTTTCCTGATCTTTCTGGGCTTTCTCCGGAGTCACCTAGTGCAG” is 18800 fluorescence intensity (a.u.); for “GTAGGAGGGTGGTTGGTTGTAGAATGGGAAGAAATTTGAACGGAGTCACCTAGTGCAG” it is 11100 fluorescence intensity (a.u.).
Consider “AATGCAACCATTAAGTTGTCGTTTAGTTGACTTTGTCTACCGGAGTCACCTAGTGCAG”, for which the binding signal was 8690 fluorescence intensity (a.u.).
Regarding “CAATCCGGACCATATAAGTGTTTTCCTTTTTTAATTCTTTCGGAGTCACCTAGTGCAG”, the binding signal was 11300 fluorescence intensity (a.u.).
As for “ATTTCACATGGCAAGATCCACGATGACTGAATTATCACACCGGAGTCACCTAGTGCAG”, the binding signal was 8200 fluorescence intensity (a.u.).
The figure for “GACTTTAGTCAAAGTCATGTTGTTTCAAGTTTGACTAATTCGGAGTCACCTAGTGCAG” is 18800 fluorescence intensity (a.u.); for “TTGGATCGTTTGCTTTTCTTTGCCTTTCTTTTGGATTTCTCGGAGTCACCTAGTGCAG” it is 11700 fluorescence intensity (a.u.); for “ATTATTGTTGTACAGTTCTTGCCTACAGTTCGGTTTTTCTCGGAGTCACCTAGTGCAG” it is 19700 fluorescence intensity (a.u.).
The figure for “TGTCCTTTGTTGTGGTGTGGTGGTGGGCATCTGGACCGTTCGGAGTCACCTAGTGCAG” is 29700 fluorescence intensity (a.u.); for “CCCTCCCGTCAGTTGACCGTTAGTTGACCGTGTATTTTCTCGGAGTCACCTAGTGCAG” it is 12200 fluorescence intensity (a.u.).
For “AGTCCGACTTTTCCTTTTTTTTTTCCGTGTTTTCCGTTTCCGGAGTCACCTAGTGCAG” the value was 14800 fluorescence intensity (a.u.).
With “ATGGTCAAACATGTGCTAAAAAGTCAACGGTGTCAAACATCGGAGTCACCTAGTGCAG”, the binding signal is 17700 fluorescence intensity (a.u.).
Take “CTCCTGCTTCTCTGTTCTTTCCATTCTCCTCCTTTTTTTCCGGAGTCACCTAGTGCAG”: the binding signal is 14600 fluorescence intensity (a.u.).
Turning to “GGAACGGCCAGCGGCGGCGGCGGGTAGGGTGGGGTGGGGCCGGAGTCACCTAGTGCAG”, the binding signal was 21600 fluorescence intensity (a.u.).
With “CTATTATAGCGTGTCGGACACTGACTCCTCCCATGTTCCTCGGAGTCACCTAGTGCAG”, the binding signal was 11100 fluorescence intensity (a.u.).
Regarding “GGCGGAGCTCGGGATGTGGGAGGAGGAGGGCTATTTATTCCGGAGTCACCTAGTGCAG”, the binding signal was 14400 fluorescence intensity (a.u.).
Regarding “TCGCTAGTAGCTGTTGCTGCCTCTCCACCGCGTCCCTCTCCGGAGTCACCTAGTGCAG”, the binding signal was 11000 fluorescence intensity (a.u.).
Take “TGGGAGGGTTTCTGATCATCAGCTGTCCTCTTTACCGGCACGGAGTCACCTAGTGCAG”: the binding signal was 11300 fluorescence intensity (a.u.).
For “CTCTTGCTGTTTCCTTTGCTCTGTTTCCTCTGCCTGCGCCCGGAGTCACCTAGTGCAG” the value was 8760 fluorescence intensity (a.u.).
The figure for “TCTACAAACTTGGTCAAACTTAAAACAGTTTGACTTTGACCGGAGTCACCTAGTGCAG” is 14600 fluorescence intensity (a.u.); for “GGTGGGTTGGGCCGTGATTTGTATGGACTTTATTTGTAAGCGGAGTCACCTAGTGCAG” it is 19000 fluorescence intensity (a.u.); for “GGGAAGACGGTGGGGCGGGGACAGAGGTAGGGGAAGGAGGCGGAGTCACCTAGTGCAG” it is 12600 fluorescence intensity (a.u.).
Consider “CGCCGCCGCTCCAGCTCCAGCCGCCCGTGCTCCCTCGCGGCGGAGTCACCTAGTGCAG”, for which the binding signal is 8200 fluorescence intensity (a.u.).
With “GCCGCTTGCCCTCGCAGCCGCTCCGCCTGCCTCCGCCCACCGGAGTCACCTAGTGCAG”, the binding signal was 10000 fluorescence intensity (a.u.).
Regarding “GTTTTGATTGGCATATGGTCCCTCCAATCCGTGTAATTGTCGGAGTCACCTAGTGCAG”, the binding signal is 8320 fluorescence intensity (a.u.).
For “AATGTTCAAAATTGTGCAATCAAGGTCTTACGGCAGTATACGGAGTCACCTAGTGCAG” the value was 8120 fluorescence intensity (a.u.); for “TACATGTTTGACTTTGACTTGGTTTTTGGATATTTCATTTCGGAGTCACCTAGTGCAG”, 9170 fluorescence intensity (a.u.).
On to “CTGGCGAGCAGAGCAGGGGAGGGGAGGGGAGGGGATCCTGCGGAGTCACCTAGTGCAG”, for which the binding signal is 15800 fluorescence intensity (a.u.).
With “GGCGGTATCGACGAAGAATCTCGGGGCGGTGGGGAGGTTTCGGAGTCACCTAGTGCAG”, the binding signal was 17700 fluorescence intensity (a.u.).
As for “ACTAAACTCTGCCTTCATCATATTCCCAGCTGGTAACTCTCGGAGTCACCTAGTGCAG”, the binding signal was 10300 fluorescence intensity (a.u.).
With “TGTTGACTTTTTAGTACATATTTAACCATTTGTCTTATTACGGAGTCACCTAGTGCAG”, the binding signal was 14900 fluorescence intensity (a.u.).
“TTTTTCTCGTTTGCCGTGTCACCGCGTGAGTTGCGCGGGGCGGAGTCACCTAGTGCAG”: the binding signal was 11700 fluorescence intensity (a.u.).
For the sequence “TCGTTTCTTTGCCAGCTGCGCATCCATTCAGCCGGTCGTACGGAGTCACCTAGTGCAG”, the binding signal is 12700 fluorescence intensity (a.u.).
Take “GGAGAGTAGCAGTGTGGTTGATGATGGTGTTCTTGCTACTCGGAGTCACCTAGTGCAG”: the binding signal is 9890 fluorescence intensity (a.u.).
“GCGGGCGGAGGAGCTCGGGCGTGGGCGGGGAGGGCGGATCCGGAGTCACCTAGTGCAG”: the binding signal was 20800 fluorescence intensity (a.u.).
On to “CAAGCCGGGCGGGAGCCGTGGCGGCGGCCGGGCGGGCGGGCGGAGTCACCTAGTGCAG”, for which the binding signal was 8260 fluorescence intensity (a.u.).
